Measurements from ChEMBL document CHEMBL3988442, “University of Dundee, Small-Polar-MMV Screening Library” (2021).
Out of some 66,000 compounds screened, about 960 (1.5%) showed an effect of 50% or more. Shown is part of a subset that was picked to be rich in strong results.

System: Trypanosoma brucei
Experiment: Trypanosoma brucei 72 hour study
Format: functional, organism-based
Design: scale not given: in the data most compounds retested in dose-response had high values

SMILES: CSCC[C@H](N)c1nnc(SCC(=O)Nc2ccc(Br)cc2)o1.Cl
- Percent Effect (30 µM, 30.03 µM): -43.15%

SMILES: CC(CNC(=O)c1ccc(F)cc1I)N1CCCC1 (stereo unspecified)
- Percent Effect (30.3 µM, […]): 0.5476%

SMILES: COCCC(=O)NCCn1nc(C2CCNC2)c2cccnc21.Cl (stereo unspecified)
- Percent Effect (30.3 µM, […]): -11.01%

SMILES: Cc1nc(CN2CCC(O)(c3ccccc3F)CC2)c2ccccn12.O=C(O)CC(O)(CC(=O)O)C(=O)O
- Percent Effect (30.3 µM, […]): -5.12%

SMILES: Cc1cccc(C)c1NC(=O)c1cc(S(N)(=O)=O)c(C)o1
- Percent Effect (30 µM, 30.03 µM): -12.34%

SMILES: Cc1nccc(CNC(=O)NCCOc2ccc(F)c(F)c2)n1
- Percent Effect (30.3 µM, […]): 8.406%

SMILES: Cn1cc(CNC(=O)NCCOc2ccc(F)c(F)c2)cn1
- Percent Effect (30 µM, 30.03 µM): -10%

SMILES: Cc1nc(C2(O)CCCNCC2)sc1CCOc1ccc(F)c(F)c1.Cl (stereo unspecified)
- Percent Effect (30.3 µM, […]): 101.7%

SMILES: Cc1cc(CNC(=O)NCCOc2ccc(F)c(F)c2)on1
- Percent Effect (30 µM, 30.03 µM): -38.02%

SMILES: CC1(C(=O)NCc2cccnc2Oc2ccc(F)c(F)c2)CCCNC1 (stereo unspecified)
- Percent Effect (30 µM, 30.03 µM): -31.1%

SMILES: CCC(CN1CCCC1)NC(=O)Cc1c(C)[nH]c2c(C)cc(C)cc12.O=C(O)CC(O)(CC(=O)O)C(=O)O (stereo unspecified)
- Percent Effect (30.3 µM, […]): 9.843%

SMILES: Cc1ccc(CN2CCCn3nnc(COCC4CC4)c3C2)s1.O=C(O)C(F)(F)F
- Percent Effect (30 µM, 30.03 µM): 22.43%

SMILES: CN(C)CCCN(Cc1ccco1)Cc1ccnn1C1CCCCO1.O=C(O)CC(O)(CC(=O)O)C(=O)O (stereo unspecified)
- Percent Effect (30.3 µM, […]): -21.72%

SMILES: O=C(O)C(F)(F)F.O=C(c1ccncc1)N1CCOC2(CCCN(c3nncs3)C2)C1 (stereo unspecified)
- Percent Effect (30.3 µM, […]): -64.64%

SMILES: CN(C)S(=O)(=O)N1CCC(c2cccc(Cc3ccccc3Cl)n2)CC1
- Percent Effect (30.3 µM, […]): -38.96%

SMILES: Cc1ccc(-c2nc(CN(Cc3cccs3)CC3CCCO3)no2)cc1 (stereo unspecified)
- Percent Effect (10 µM): -10.74%
- Percent Effect (30.3 µM, […]): 9.515%

SMILES: Cc1ncoc1C(=O)N1C[C@H]2CCC[C@@]2(COCc2cccnc2)C1.O=C(O)C(F)(F)F
- Percent Effect (30 µM, 30.03 µM): 18.22%

SMILES: Cn1nnc2c1CCN(CC1CC1)C2COCc1ccccc1.O=C(O)C(F)(F)F (stereo unspecified)
- Percent Effect (30 µM, 30.03 µM): 17.54%

SMILES: CO[C@@H]1CC[C@H]2[C@H]1OCCN2Cc1ccc(F)c(F)c1.O=C(O)C(F)(F)F
- Percent Effect (30.3 µM, […]): -7.78%

SMILES: CC(C)NC(=O)N1CCOC2(CCCN(c3ncccc3F)C2)C1.O=C(O)C(F)(F)F (stereo unspecified)
- Percent Effect (30.3 µM, […]): -41.85%

SMILES: O=C(Nc1ccccc1)N1C(CN2CCOCC2)[C@]2(O)CC[C@H]1CC2 (stereo partly specified)
- Percent Effect (30.3 µM, […]): 6.609%

SMILES: CC(C)CC(=O)NC[C@H]1CC[C@H](C(c2ccccn2)N(C)C)CC1 (stereo partly specified)
- Percent Effect (30.3 µM, […]): -15.36%

SMILES: CCn1cc(Cl)c(C(=O)NCCOC)n1
- Percent Effect (30.3 µM, […]): -26.01%

SMILES: Cc1nc(O)cc(C2CCN(Cc3ccc(F)c(F)c3)C2)n1.O=C(O)CC(O)(CC(=O)O)C(=O)O (stereo unspecified)
- Percent Effect (30.3 µM, […]): 13.84%

SMILES: Cn1nc(CN2CCC(c3ccncc3)CC2)c2c(Cl)cccc21
- Percent Effect (30.3 µM, […]): 31.87%

SMILES: Cc1ccc(CN(Cc2ccccn2)C2CC(C)(C)NC(C)(C)C2)s1.O=C(O)CC(O)(CC(=O)O)C(=O)O
- Percent Effect (30.3 µM, […]): 71.04%

SMILES: Cn1cccc1C(O)CNS(=O)(=O)c1ccccc1F (stereo unspecified)
- Percent Effect (30.3 µM, […]): 21.76%

SMILES: Cn1ccnc1-c1ccc(NCCC2COc3ccccc3O2)nn1 (stereo unspecified)
- Percent Effect (30 µM, 30.03 µM): -17.77%

SMILES: COc1ccccc1NC(=O)NCCCn1nc2ccccn2c1=O
- Percent Effect (30.3 µM, […]): -15.65%

SMILES: COc1cc(CCC(=O)N2CCC(c3cc4nccnc4[nH]3)CC2)on1
- Percent Effect (30.3 µM, […]): 60.69%

SMILES: O=C(O)C(F)(F)F.O=C(c1ccsc1)N1CCC2(CCN(Cc3ccccn3)C2=O)C1 (stereo unspecified)
- Percent Effect (30 µM, 30.03 µM): -3.251%

SMILES: CC1=CC[C@@H]2CN(C(=O)c3ccc(-c4cc[nH]n4)cc3)C[C@@H]2C1
- Percent Effect (30 µM, 30.03 µM): 55.2%

SMILES: COc1ccccc1CC1CCCN(CC(=O)NC2CC2)C1 (stereo unspecified)
- Percent Effect (30.3 µM, […]): 6.426%

SMILES: Cn1cc(CN2CCC(F)(F)C3(CCN(c4ccccn4)C3)C2)cn1.O=C(O)C(F)(F)F.O=C(O)C(F)(F)F (stereo unspecified)
- Percent Effect (30.3 µM, […]): -14.43%

SMILES: NC(=O)NCC1CCCCN1C(=O)c1cc(F)cc(F)c1 (stereo unspecified)
- Percent Effect (30.3 µM, […]): -17.02%

SMILES: Cc1occc1C(=O)N1CCO[C@H]2[C@@H](Oc3ccccn3)CC[C@@H]21.O=C(O)C(F)(F)F
- Percent Effect (30 µM, 30.03 µM): 26.48%

SMILES: Cc1nc(CN2CCCC(CCc3ccccc3C(F)(F)F)C2)no1 (stereo unspecified)
- Percent Effect (30.3 µM, […]): 87.44%

SMILES: OC1(c2ccccc2F)CCN(Cc2ccccc2N2CCCC2)CC1
- Percent Effect (30.3 µM, […]): 56.26%

SMILES: COc1ccc(Cl)cc1C(C(=O)O)N1CCSCC1 (stereo unspecified)
- Percent Effect (30.3 µM, […]): -71.2%

SMILES: COc1cc(CN[C@@H]2COC[C@H]2Cc2cc(C)no2)cc(OC)c1.O=C(O)CC(O)(CC(=O)O)C(=O)O
- Percent Effect (30.3 µM, […]): 16.22%

SMILES: Cc1ccc(-c2cc(C3CCNCC3)nc(C)n2)cc1.Cl
- Percent Effect (30.3 µM, […]): 86.87%

SMILES: CCC(NC(=O)C1CCN(S(C)(=O)=O)CC1)c1ccc(C)c(C)c1 (stereo unspecified)
- Percent Effect (30 µM, 30.03 µM): -5.711%

SMILES: FC1(F)CCN(Cc2ccccn2)CC12CCN(c1ncccn1)C2.O=C(O)C(F)(F)F (stereo unspecified)
- Percent Effect (30.3 µM, […]): -64.14%

SMILES: Cc1cc(NC(C)c2nnn[nH]2)n2nc(C)c(C)c2n1 (stereo unspecified)
- Percent Effect (30 µM, 30.03 µM): 85.64%

SMILES: O=C(O)CC(O)(CC(=O)O)C(=O)O.OCCN(Cc1ccncc1)CC1(c2ccc(Cl)cc2)CCCC1
- Percent Effect (30.3 µM, […]): 12.41%
